# In PubChem BioAssay (NCATS):
# Results filed as inconclusive are left out. Unmarked numbers belong to inactive results. Calls of active or inactive are those of the source. The call rests on the fitted dose curve; in most records, active means well fitted cell-killing curve with a large enough effect; inconclusive means small, poorly fitted or top-dose-only effect; inactive means flat fitted curve, though single readings scatter.
# Assay: qHTS of pediatric cancer cell lines to identify multiple opportunities for drug repurposing: Primary screen for Rh18 cells (AID 1347102); further: nearly all actives have a fitted effect of over 65% in size
# Settings: Rh18 rhabdomyosarcoma viability, CellTiter-Glo luminescence, 48 h; series mostly up to 46 µM; activity change, negative = cytotoxic: at the top concentration
# Description: Drug repurposing or repositioning has been offered as a strategy for drug development in oncology programs. This approach has special potential for childhood cancers and other rare or orphan diseases, where the expected return on new drug development has been a disincentive to pharmaceuticals.
# In this project we exploit the poly-pharmacology of drugs to discover new indications via phenotypic screening of a panel of 19 well-characterized cell lines derived from solid tumors seen in children and adolescents. The goal is to identify approved drugs with previously unrecognized anticancer properties that has the potential to reveal new mechanisms and biological processes involved in carcinogenesis or drug resistance. We employed a titration-based paradigm (quantitative high-throughput screening or qHTS), where all compounds were tested at multiple concentrations for their effect on cell viability. Concentration-response curves (CRCs) were derived directly from the primary screen, and both potency and efficacy values were used to identify compounds with robust bioactivity profiles. We screened the NIH Chemical Genomics Center (NCGC) Pharmaceutical Collection (NPC) and Mechanism Interrogation Plate (MIPE) small molecule collections of approved and investigational compounds against these cell lines; and measured metabolically active cells after 48 hours of compound treatment as a proxy for cell viability.
# Assay Submitter: Nathalia J. Martinez, National Center for Advancing Translational Sciences, National Institutes of Health, Rockville, MD, USA; email: natalia.martinez@nih.gov
# [1] Shen, M et al. Quantitative high-throughput phenotypic screening of pediatric cancer cell lines identifies multiple opportunities for drug repurposing. Oncotarget 2017 Dec 19;9(4):4758-4772. PMID 29435139.
# The cells were obtained from University of North Carolina (UNC), Pediatric Preclinical Testing Program (PPT), and Coriell Institute (CI).
# qHTS cell viability assay:
# Cells were assayed in growth media at a density of 500-1,000 cells/well. Five microliters of cells were dispensed into 1,536-well, white, solid-bottom, TC-treated plates (Greiner Bio One) using a multidrop dispenser and incubated at 37 degrees C, 5% CO2, under a humidified atmosphere for 5 hours. Twenty-three nanoliters of compounds and controls (neutral control DMSO or positive control bortezomib at final concentration of 2.3 µM) were subsequently transferred by Kalypsys pintool. For primary screens, the MIPE collection was tested at 11-point dilutions (final concentrations range from 0.78 nM to 46 µM) and the NPC collection at 8-point dilutions (final concentrations range from 0.59 nM to 46 µM). Compounds tested in follow-up screens were assayed at 11-point dilutions. Cells were incubated for 48 hours, followed by addition of 3 µL of CellTiter-Glo (Promega). After a 15 min incubation at room temperature, samples were analyzed for luminescence intensity using a ViewLux High-throughput CCD imager equipped with clear filters.
# On the % scale 0 is the no-effect control and ±100 the full control effect; potency means the concentration at half of the fitted maximal effect.
Structure (SMILES),Potency,"activity change, negative = cytotoxic"
CC(C)(N)c1ccc(-c2nc3ccccc3nc2-c2ccccc2)cc1,20.9 µM (active),
O=c1ccn([C@@H]2O[C@H](CO)[C@H](O)[C@@H]2F)c(=O)[nH]1,,18.6%
O=C1c2c(O)cccc2[C@@H]([C@@H]2O[C@H](CO)[C@@H](O)[C@H](O)[C@H]2O)c2cc(CO)cc(O)c21,,15.2%
CCN(CC)Cc1ccc2cc(COC(=O)Nc3ccc(C(=O)NO)cc3)ccc2c1,0.743 µM (active),
FC(F)c1nc2ccccc2n1-c1nc(N2CCOCC2)nc(N2CCOCC2)n1,0.935 µM (active),
Oc1cc(-c2nc(-c3ccccc3)[nH]c2-c2ccncc2)ccc1Cl,13.2 µM (active),
COc1ccc(Nc2nccc(NCCO)n2)cc1,,-7.44%
C[C@@H](NCc1cc2ccccc2[nH]1)c1cccc2ccccc12,,-6.82%
CC(=O)O[C@H]1C[C@@H]2CC[C@H]3[C@H]4C[C@H]([N+]5(C)CCCCC5)[C@@H](OC(C)=O)[C@@]4(C)CC[C@@H]3[C@@]2(C)C[C@H]1N1CCCCC1,,15.3%
CCCc1nc(C(C)(C)O)c(C(=O)O)n1Cc1ccc(-c2ccccc2-c2nn[nH]n2)cc1,,12%
COC1=C(OC)C(=O)C(CC=C(C)CCC=C(C)CCC=C(C)CCC=C(C)CCC=C(C)CCC=C(C)CCC=C(C)CCC=C(C)CCC=C(C)CCC=C(C)C)=C(C)C1=O,,7.89%
O=C(NC1CC1)c1cccc(-c2ccc3c(NC(=O)C4CC4)n[nH]c3c2)c1,2.96 µM (active),
COc1cc(C(=O)NC2CCN(C)CC2)ccc1Nc1ncc2c(n1)N(C1CCCC1)CCC(=O)N2C(C)C,18.7 µM (active),
CC(=O)[C@]1(O)Cc2c(O)c3c(c(O)c2[C@@H](O[C@H]2C[C@H](N)[C@@H](O)[C@H](C)O2)C1)C(=O)c1ccccc1C3=O,4.69 µM (active),
C=CCNC1=C2C[C@@H](C)C[C@H](OC)[C@@H](O)[C@@H](C)C=C(C)[C@H](OC(N)=O)[C@@H](OC)C=CC=C(C)C(=O)NC(=CC1=O)C2=O,0.833 µM (active),
N#CC(=C(N)Sc1ccc(N)cc1)c1ccccc1C(F)(F)F,,-3.2%
FC(F)(F)c1ccc(Nc2nc3ccc(Oc4ccnc(-c5ncc(C(F)(F)F)[nH]5)c4)cc3[nH]2)cc1,,3.15%
COc1ccc2c(c1OC)C(=O)OC2[C@H]1c2c(cc3c(c2OC)OCO3)CCN1C (stereo not given in full),,-22%
CCOC(=O)C1=C(C)NC(=S)NC1c1cccc(O)c1 (stereo not given),,-2.15%
C[C@H]1C[C@H]2[C@@H]3CCC4=CC(=O)C=C[C@]4(C)[C@@H]3C(=O)C[C@]2(C)[C@@]1(O)C(=O)CO,,0.679%

Structure (SMILES),Potency,"activity change, negative = cytotoxic"
CC(=O)OC[C@@H]1O[C@@H](n2ccc(=O)[nH]c2=O)[C@H](OC(C)=O)[C@H]1OC(C)=O,,2.38%
Cc1cc(Nc2ncc3c(n2)N(C)C(=O)N(c2cc(NC(=O)c4cccc(C(F)(F)F)c4)ccc2C)C3)n(C)n1,0.59 µM (active),
C[N+]1(C)[C@@H]2C[C@@H](OC(=O)C(O)(c3cccs3)c3cccs3)C[C@H]1[C@@H]1O[C@@H]12,,17.5%
CC(C)(C)[C@H](NC(=O)c1ccc(N)c(Cl)c1)C(=O)N1CCC[C@@H]1C(=O)N[C@H](C#N)CC(=O)O,,0.535% [at 4.84 µM]
CC1(C)CC(O)CC(C)(C)N1[O],,2.7%
c1ccc2c(Oc3nc(Nc4ccc(N5CCOCC5)cc4)c4ncn(C5CCCCC5)c4n3)cccc2c1,,-1.36%
C[C@H](NCc1ccc(OCc2cccc(F)c2)cc1)C(N)=O,20.9 µM (active),
COc1cc(CCc2cc(NC(=O)c3ccc(N4C[C@@H](C)N[C@@H](C)C4)cc3)n[nH]2)cc(OC)c1,5.9 µM (active),
C[C@@H]1C(=O)O[C@H]2CC34[C@H]5C[C@@H](C(C)(C)C)C36[C@H](OC(=O)[C@@H]6O)O[C@@]4(C(=O)O5)[C@]21O (stereo not given in full),,-13.5%
CC(C=CC1=C(C)CCCC1(C)C)=CC=CC(C)=CC(=O)Nc1ccc(O)cc1,42.9 µM (active),
Cc1cc(-c2nnc3n2CCCCC3)c(C)n1-c1ccccc1,,6.59%
OCC(O)C(O)C(O)CO (stereo not given),,4.95%
C=C(C)[C@@H]1CC[C@]2(C)CC[C@]3(C)[C@H](CC[C@@H]4[C@@]5(C)CC[C@H](O)C(C)(C)[C@H]5CC[C@]43C)[C@@H]12,,27%
CCCNS(=O)(=O)Nc1ncnc(OCCOc2ncc(Br)cn2)c1-c1ccc(Br)cc1,,2.73%
CN(C)CC(=O)N1CCC(c2ccc(NC(=O)c3ncc(C#N)[nH]3)c(C3=CCCCC3)c2)CC1,23.5 µM (active),
CN1CCCN(C(=O)c2cccc(-c3ccc(C=C4C(=O)Nc5ccc(Cl)cc54)o3)c2)CC1,7.43 µM (active),
O=C(c1ccc(F)cc1)N1CCC[C@H](c2nc(-c3ccc(F)cc3)no2)C1,,16.7%
CCCCOc1ccc(C(=O)Nc2ccc(F)cc2F)cc1,,-0.192%
Nc1nc(=O)n([C@H]2CSC(CO)O2)cc1F (stereo not given in full),,8.44%
COc1ccc(CCC(=O)c2c(O)cc(O[C@@H]3O[C@H](CO)[C@@H](O)[C@H](O)[C@@H]3O[C@@H]3O[C@@H](C)[C@H](O)[C@@H](O)[C@@H]3O)cc2O)cc1O,,3.18%
